Screens as filed in PubChem BioAssay.
SW480 rerep: DNA re-replication induction in SW480 cells. SW480 DNA re-replication, Hoechst DNA content imaging, 48 h. AID 624297. Potency, µM (top dose mostly 46.1 µM), for inactives: top-dose re-replication activation, actives largely listed as activators. 340,000 compounds, 1.8% hits; further: potency means the concentration at half of the fitted maximal effect; % of control where 0% means no effect; nearly all actives have a fitted effect of over 55% in size
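Image-based DNA-content assay: after two days of treatment, nuclei were labelled with the DNA dye Hoechst and imaged, and hits were compounds raising the count of nuclei showing high fluorescence intensity.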
DT40 TDP1 no CPT: qHTS for Inhibitors of human tyrosyl-DNA phosphodiesterase 1 (TDP1): qHTS in cells in absence of CPT. DT40 Tdp1-/- hTDP1 cells, no CPT, ATP luminescence, 48 h. Potency, µM (titrated, usually from 46.2 µM), without a hit: at the highest dose activity change, negative = growth inhibition, usual class: inhibitors. 420,000 compounds, 15% hits; further: potency means the concentration at half of the fitted maximal effect; on the % scale 0 is the no-effect control and ±100 the full control effect; nearly all actives have a fitted effect of over 55% in size
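Chicken DT40 Tdp1-/- cells complemented with human TDP1, screened without camptothecin (DMSO vehicle only), 400 cells/well. Compounds pin-transferred, cells incubated at 37 °C for at least 48 hr. Growth read as ATP-dependent luminescence (CellTiter-Glo, 30 min at RT).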
IL-1B inflam inh: inhibitors of inflammasome signaling (IL-1 beta secretion); THP-1 LPS/ATP IL-1B secretion, AlphaLISA, 16 h; active compounds read low; activity change, % at 57.5 µM; 360,000 compounds, 4.7% hits; in the data active means activity change below about -50%; inconclusive means mostly about -30% to -49%; further: on the % scale 0 is the no-effect control and ±100 the full control effect
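Secreted IL-1B measured by AlphaLISA bead assay after 16 h compound exposure of THP-1 cells; compounds (final up to 57.5 uM) added 1 h before LPS (250 ng/mL) and ATP (1.25 mM) stimulation; lower signal means less secretion.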
MCF10A rerep: DNA re-replication induction in MCF 10a cells. MCF 10A DNA re-replication, Hoechst nuclear intensity, 48 h. Potency, µM (doses to about 46.1 µM), inactives show at the top dose activity, positive = re-replication, usual class: activators. 350,000 compounds, 2.9% hits. AID 624296; further: potency means the concentration at half of the fitted maximal effect; % of control where 0% means no effect; nearly all actives have a fitted effect of over 50% in size
TDP1 cell CPT: growth inhibition of DT40 Tdp1-/-;hTDP1 cells with camptothecin (screen for TDP1 inhibitors). 420,000 compounds, 12% hits. chicken DT40 Tdp1-/-;hTDP1 cells + 20 nM CPT, ATP luminescence, 48 h. Potency, µM (top dose mostly 46.2 µM), for inactives: at the top dose activity change, negative = growth inhibition, usual class: inhibitors; further: potency means the concentration at half of the fitted maximal effect; on the % scale 0 is the no-effect control and ±100 the full control effect; nearly all actives have a fitted effect of over 55% in size
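Cell growth measured by CellTiter-Glo luminescence after a minimum 48 h, 37 C compound exposure with 20 nM CPT in Tdp1-knockout DT40 cells stably expressing hTDP1, seeded 400/well; qHTS titration format.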
BCR signal inh: chronic active BCR signaling inhibition | ABC-DLBCL IkBa-CBG/CBR reporter, luminescence ratio, 4 h | Potency, µM (series often up to 46.1 µM), without a hit: at the highest dose activity change, negative = inhibition, usual class: inhibitors | 340,000 compounds, 0.05% hits | AID 493014; active means well fitted inhibition curve with a large enough effect in the signal ratio, with a control signal flat, not every such curve was filed as active; inconclusive means small, poorly fitted or top-dose-only effect, or effect the other way, or a change in a side signal; the % refers to the signal ratio;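 further: potency means the concentration at half of the fitted maximal effect; plate controls were basal doxycycline-induced cells for no effect and cells given 10 µM MG132 for full effect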
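TMD8 ABC-DLBCL cells carrying doxycycline-inducible green luciferase fused to IkappaBalpha plus unfused red luciferase were exposed to compounds (up to 46 uM) for 4 hrs at 37C. Activity came from the overlap-corrected green/red luminescence ratio.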
* marks the source's active call; other numbers are inactive results; i = inactive; ? = inconclusive; nt = no result shown; [ ] = dose if it differs, or a comment. Compounds with a hit are over-represented: about 19% of the library has one in this group of screens. Unless noted, the call rests on the fitted dose curve; in most records, active means well fitted curve in the direction sought with a large enough effect; inconclusive means small, poorly fitted or top-dose-only effect, or another doubt; inactive means no such curve, though single readings can be large; an effect the other way counts as inactive or inconclusive.

SMILES	SW480 rerep	DT40 TDP1 no CPT	IL-1B inflam inh	MCF10A rerep	TDP1 cell CPT	BCR signal inh
CCC(C)Oc1nc2c(c(=O)n(C)c(=O)n2C)n1C (centres undefined)	-6%	-20%	31	4%	-5%	?
CCOC(=O)C1CCN(C(=O)c2ccc(NC(=O)c3nsc4ccccc34)cc2)CC1	nt	?	nt	nt	21µM*	nt
CCOC(=O)N1CCN(C(=O)CCl)CC1	-4%	?	-92*	?	?	?
COC(=O)c1ccccc1S(=O)(=O)NNC(=O)Nc1ccccc1	-5%	-14%	14	8%	-23%	0%
Clc1ccc2c(NCc3ccccn3)ncnc2c1	-2%	?	39	26%	?	?
Cc1ccc(CSc2ncc(Cl)c(C(=O)Nc3nnc(C)s3)n2)cc1	nt	-20%	nt	nt	-6%	nt
O=C(/C=C/c1ccc([N+](=O)[O-])cc1)OCC(=O)N1CCCCCC1	9%	-23%	-12	7%	-27%	?
CCOC(=O)C1=C(CN2CCSCC2)NC(=O)NC1c1ccc2c(c1)OCO2 (centres undefined)	-3%	-17%	-5	-2%	8%	0%
C[C@H]1CN([C@@H](C)CO)C(=O)c2cccc(NC(=O)Nc3ccc(C(F)(F)F)cc3)c2O[C@@H]1CN(C)Cc1ccc(Cl)c(Cl)c1	-9%	3.7µM*	0	?	3.3µM*	0%
O=c1nc2s/c(=C\c3ccc(-c4ccccc4[N+](=O)[O-])o3)c(=O)n2nc1-c1ccccc1	0%	-7%	13	?	2%	1%
CC1(C)CN(Cc2ccccc2)C(=O)[C@H]1CC(=O)Nc1ccc(Br)cc1	nt	13µM*	-16	nt	?	nt
CC(=O)c1ccc(-c2ccc(C(=O)Nc3nc(C)c(C(C)=O)s3)o2)cc1	-26%	-19%	-3	-2%	-26%	7%
Nc1cc(=O)[nH]c(=S)[nH]1	nt	-14%	nt	nt	1%	nt
COc1ccc(-c2ccccc2)cc1NC(=O)c1cccs1	-3%	?	?	-1%	1%	-7%
Cc1ccc(C)c(CN2CCCN(Cc3cc(C)ccc3C)S2(=O)=O)c1	8%	9.2µM*	9	3%	?	?
CS(=O)(=O)Nc1ccccc1-c1cccc2nccn12	nt	4%	14	nt	3%	nt
CCOCCOC(=O)c1[nH]c2c(c1C)C(=O)CC(c1ccc(OC)c(OC)c1)C2 (centres undefined)	0%	13µM*	-26	21%	?	?
O=C(Nc1nc2ccc(S(=O)(=O)N3CCCC3)cc2s1)c1ccccn1	9%	2.9µM*	-9	-2%	6.5µM*	1%
Cc1cccc(N2CCN(C(=S)Nc3ccc4nc(N5CCOCC5)cc(C)c4c3)CC2C)c1 (centres undefined)	?	-11%	43	12µM*	-9%	-9%
Cc1cc(C)c2c(=O)n(CC(=O)Nc3cccc(Cl)c3C)sc2n1	?	3.7µM*	3	?	5.2µM*	-3%
CCN(CC)c1cc(C)c2cc(NC(=O)CNC(C)=O)ccc2n1	3%	-12%	-4	1%	32%	-1%
CCOC1=C2[C@H](c3ccccc3)N(S(=O)(=O)c3ccc(C)cc3)[C@H](C(C)C)[C@H]2n2c(=O)n(-c3ccccc3)c(=O)n2C1	nt	-11%	5	nt	-11%	nt
O=C(CCC(=O)N1CCSc2ccccc21)NC1CCCCC1	-6%	-27%	-6	1%	?	-2%
COc1ccc(C)cc1NC(=O)c1c2c(nc3ccccc13)C(=O)N(C1CCCCC1)C2	nt	3.7µM*	nt	nt	16µM*	nt
CCOC(=O)C1=C[C@@H](c2ccccc2)N(S(=O)(=O)c2ccc(C)cc2)[C@H]1c1ccccc1Cl	nt	26µM*	1	nt	?	nt
SMILES	SW480 rerep	DT40 TDP1 no CPT	IL-1B inflam inh	MCF10A rerep	TDP1 cell CPT	BCR signal inh
O=c1cc(-c2ccc(F)cc2)nc(SCc2nc(-c3ccccc3Cl)no2)[nH]1	nt	-24%	nt	nt	-30%	nt
CCOC(=O)c1ccccc1NC(=O)COC(=O)Cc1ccccc1F	-4%	-8%	19	0%	7%	-11%
Cc1ccc(CNC(=O)C(N=C2NS(=O)(=O)c3ccccc32)C(C)C)cc1 (centres undefined)	-9%	1%	28	-4%	-20%	?
CC(=O)Nc1ccc(NC(=O)C(C)OC(=O)CNS(=O)(=O)c2ccc(Br)cc2Cl)cc1 (centres undefined)	-33%	23µM*	i	-2%	-13%	0%
O=C(CSc1ccsc1[N+](=O)[O-])NCCc1ccc(Cl)cc1	3%	-19%	18	2%	?	-5%
COc1ccc([N+](=O)[O-])cc1NC(=O)C(C)Sc1nc(-c2ccccc2)cs1 (centres undefined)	4%	?	10	0%	18µM*	?
CC(C)CCNC(=O)c1ccc2c(c1)N(Cc1cccc(Cl)c1)C(=O)c1ccccc1S2	nt	21µM*	nt	nt	?	0%
CC(C)Cn1c(N)c(C(=O)CSc2ccccc2)c(=O)n(C)c1=O	-2%	8.2µM*	0	28%	16µM*	3%
COc1ccc(S(=O)(=O)N2CCN(C(=O)C3CC3)CC2)cc1Br	-1%	-10%	25	18%	-16%	-3%
CC(NC(=O)C1CCCN1C(=O)OC(C)(C)C)C(=O)OCc1ccccc1 (centres undefined)	nt	?	39	nt	23µM*	nt
O=C1C(Cl)=C(Nc2cccc(O)c2)C(=O)N1Cc1ccccc1	14%	?	-98*	?	23µM*	?
Cc1cc(C)c2c(=O)n(CC(=O)NC3CCCC3)sc2n1	26%	4.1µM*	-2	21µM*	2.9µM*	?
CC(C)Nc1cc(C(C)(C)C)nc2c(-c3ccccc3)cnn12	-3%	?	-70*	?	-14%	?
CC(C)CC1C(=O)N(Cc2cn(CCC3OCCCO3)nn2)CCS(=O)(=O)N1Cc1ccc(-c2ccc(Cl)cc2)cc1 (centres undefined)	nt	?	39	nt	?	nt
COc1cc(C2CC(=O)C3=C(C2)Nc2ncnn2C3c2cccs2)cc(OC)c1OC (centres undefined)	-20%	0%	23	6%	-1%	-1%
COc1cc([N+](=O)[O-])cc(/C=N/NC(=O)C(C)Nc2ccccc2C)c1O (centres undefined)	?	18µM*	1	1.6µM*	15µM*	?
O=C(NCCc1ccc(Cl)cc1)C(=O)NCC(c1ccc2c(c1)OCO2)N1CCOCC1 (centres undefined)	nt	-20%	nt	nt	-19%	nt
CC(=O)N1CCC2(CC1)OC(=O)C(C)=C2C(=O)NCc1ccc(Cl)cc1	nt	0%	nt	nt	10%	nt
COc1ccccc1C(=O)NNC(=O)c1ccccc1F	?	-12%	9	?	1%	?
